High-throughput results deposited in PubChem by Sanford-Burnham Center for Chemical Genomics.
This is a sample that favours compounds with a hit; in the whole collection about 2.9% have one here.
APOBEC3A inh: blocks human APOBEC3A ssDNA deamination | inhibition, % at 20 µM | actives 0.41% (n = 330,000) | P31941 | recombinant A3A, FAM/TAMRA ssDNA deamination fluorescence | AID 493011;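 active = at least 40% inhibition at 20 µM here, with at most 30% in a related deaminase screen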;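 note: plate controls were A3A with DMSO for no effect and wells lacking A3A enzyme for full effect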
Target sequence (P31941 whole entry, looked up): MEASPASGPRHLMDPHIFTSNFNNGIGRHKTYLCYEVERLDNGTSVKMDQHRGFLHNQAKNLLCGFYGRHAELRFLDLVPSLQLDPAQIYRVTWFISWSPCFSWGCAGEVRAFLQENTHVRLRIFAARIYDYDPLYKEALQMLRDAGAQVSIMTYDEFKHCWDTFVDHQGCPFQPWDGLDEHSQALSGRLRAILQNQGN
A3G deaminase: inhibitors of human APOBEC3G DNA deaminase | actives 0.28% (n = 330,000) | Q9HC16 | inhibition, % at 20 µM | recombinant A3G, ssDNA deamination FAM/TAMRA fluorescence;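 active = inhibition of at least 40% at 20 µM, with no more than 30% in the related APOBEC3A deaminase screen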;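 note: plate controls were DMSO wells with A3G for no effect and wells lacking A3G enzyme for full effect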
Target sequence (Q9HC16 whole entry, looked up): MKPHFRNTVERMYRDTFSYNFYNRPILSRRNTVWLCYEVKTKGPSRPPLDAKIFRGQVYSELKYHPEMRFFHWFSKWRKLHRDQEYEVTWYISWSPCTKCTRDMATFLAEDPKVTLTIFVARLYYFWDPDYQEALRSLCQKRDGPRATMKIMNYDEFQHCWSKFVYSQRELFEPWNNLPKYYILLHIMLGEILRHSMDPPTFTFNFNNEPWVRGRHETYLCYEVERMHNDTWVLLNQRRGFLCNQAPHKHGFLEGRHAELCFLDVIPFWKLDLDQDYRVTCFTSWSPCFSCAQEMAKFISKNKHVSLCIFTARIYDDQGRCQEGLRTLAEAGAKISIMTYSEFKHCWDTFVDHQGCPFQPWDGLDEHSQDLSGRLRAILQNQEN
H9c2 TAG inh: triacylglycerol accumulation inhibition | inhibition, % at 12.5 µM | actives 0.66% (n = 230,000) | AID 651582 | H9c2 cells, Nile Red lipid (TAG) fluorescence; cells loaded with 200 µM oleic acid;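 active = pattern-corrected inhibition of lipid staining of at least 50% with the nuclear-stain viability signal not falling by more than 50%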;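 note: 0% = DMSO wells and 100% = triacsin C control wells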
PfGluPho inh: PfG6PD (Plasmodium falciparum) enzyme inhibition | PfGluPho enzyme, NADPH resazurin-diaphorase fluorescence | inhibition, % at 20 µM | actives 0.78% (n = 350,000) | AID 504690;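 active = inhibition reaching at least a set limit at 20 µM in the primary screen, cut at about 59% in these data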;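 note: 0% = DMSO wells with substrate and 100% = DMSO wells lacking glucose-6-phosphate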
NadD block: blocks S. aureus nicotinate mononucleotide adenylyltransferase; purified NadD enzyme, colorimetric absorbance read-out; inhibition, % at 20 µM; actives 0.78% (n = 360,000); AID 602399; in the data active = inhibition above about 26%
H9c2 protect: protects H9c2 cardiomyocytes from peroxide injury; AID 588492; actives 0.63% (n = 360,000); H2O2 injury protection, ATPLite, 2 h; protection from H2O2 cell death, % at 20 µM;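 active = compounds giving at least 50% protection of heart cells from peroxide-induced death in the single-dose screen, raw or plate-pattern-corrected value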;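 note: 0% = DMSO wells with peroxide and 100% = DMSO wells without peroxide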
TAG conf: confirmation of triacylglycerol accumulation inhibitors. shares compounds with H9c2 TAG inh. H9c2 lipid accumulation, Nile Red fluorescence; cells loaded with 200 µM oleic acid. inhibition, % at 12.5 µM. actives 71% (n = 990);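 active = mean inhibition across replicates of 40% or more; inactive = mean inhibition below 40%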;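 note: plate controls were DMSO only wells for no effect and Triacsin C treated wells for full effect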
An asterisk follows results filed as active; x = no result shown; ! = a repeat was not active.

SMILES	APOBEC3A inh	A3G deaminase	H9c2 TAG inh	PfGluPho inh	NadD block	H9c2 protect	TAG conf
NC(Cc1ccc(Cl)cc1)c1csc(NC(=O)NCCc2ccccc2)n1 (stereo unspecified)	x	x	74*	x	5	-9	42*
COc1cc(NC(=O)c2csc(N)n2)cc(C(=O)Nc2cccc(C(F)(F)F)c2)c1	0	1	59*!	19	11	20	50*
COc1ccc(NC(=O)n2ncc3c(C)cccc32)cc1OC	1	-4	x	46	-7	-7	x
COc1ccc2[nH]c3c(c2c1)CCN1C(=O)C(CC(=O)NCc2ccco2)C[C@H](C(=O)N2CCCCC2)[C@@]31CCc1ccccc1 (stereo partly specified)	4	-1	18	13	4	-4	x
CC(=O)Nc1ccc(NC(=O)C(C)OC(=O)c2c(NC(C)=O)sc(C)c2C)cc1 (stereo unspecified)	0	-6	-24	3	-1	13	x
Cc1cc(C)c2nc(NC(=O)c3ccc([N+](=O)[O-])o3)sc2c1	-4	-3	64*	-8	10	41	70*
COc1cc(CNC(=O)Nc2nc(C(N)Cc3ccc(Cl)cc3)cs2)cc(OC)c1OC (stereo unspecified)	x	x	67*	x	3	-4	94*
Cc1ccc(CN(C)C(=O)CN2C(=O)NC3(CCCc4ccccc43)C2=O)c(C)c1 (stereo unspecified)	-2	-8	51*	-11	-3	-1	40*
CCC(=O)c1ccc(OC(=O)N2CCOCC2)cc1	-12	8	-6	-16	-3	-4	x
CCN(CC)CCOC(=O)c1ccc(N/C=C(/C#N)c2nc(-c3cccc(OC)c3)cs2)cc1	-1	-9	24	4	-5	1	x
COC(=O)[C@]1(CC(C)C)N[C@H](c2ccc(-c3ccc(F)cc3)cc2)[C@@H]2C(=O)N(C)C(=O)[C@@H]21	-1	-6	56*	14	1	2	43*
CCOc1ccccc1/C=N/NC(=O)CNC(=O)c1cccs1	1	8	-5	16	-1	6	x
Cc1cccc(-n2c(C)nc3cc(C(=O)NCCN4CCOCC4)ccc32)c1	x	x	-7	19	6	6	x
COc1ccc(CC(=O)Nc2ccc(-c3ccc4nnc(C)n4n3)cc2)cc1OC	2	0	58*	13	-1	5	71*
COc1ccc(Nc2nc3cc(-c4sccc4C)sc3c(=O)n2C)cc1OC	x	x	57*	x	0	2	71*
COc1ccc(NS(=O)(=O)c2cn(C)nc2C)cc1	-3	-9	-23	-2	-6	-3	x
O=C(NC1CCCCC1)C(c1ccccc1)N(Cc1ccc2c(c1)OCO2)C(=O)c1cnsn1 (stereo unspecified)	0	-3	59*	7	-7	14	41*
c1ccc(-c2csc(NNC3=NCCCCC3)n2)cc1	-4	-2	85*	19	-6	4	108*
Cc1cccc(-c2ccc3[nH]c4c(c3c2)CCN2C[C@@H]([C@H](C)OC(=O)Nc3ccccc3C)[C@@H](N(C)C(=O)Nc3ccccc3C)C[C@@H]42)c1	x	x	54*	19	23	2	66*
CC(/C=C/c1cccc([N+](=O)[O-])c1)=N/NC(=O)c1cccnc1	4	0	-3	9	4	39	x
O=C(c1ccco1)N1CCN(C(=O)c2cc(-c3ccccc3)nc3ccccc23)CC1	0	-3	-18	-8	10	-2	x
Cn1nc(-c2ccc(Cl)cc2)c2cc(C(=O)NC3CC3)sc21	-4	-6	76*	-6	-1	13	70*
O=C1CCCC2=C1C(c1ccsc1)CC(=O)N2c1ccccc1F (stereo unspecified)	4	3	-39	-1	-5	-6	x
O=C1NC(Cc2ccc(O)cc2)c2nc3ccc(F)cc3c(=O)n2-c2cc3ccccc3cc21 (stereo unspecified)	x	x	78*	4	12	95*	67*
O=C(Nc1ccc2oc(-c3cccnc3)nc2c1)c1cc2ccccc2o1	-2	-7	52*	7	4	23	25
SMILES	APOBEC3A inh	A3G deaminase	H9c2 TAG inh	PfGluPho inh	NadD block	H9c2 protect	TAG conf
CCOc1ccccc1C1C2=C(COC2=O)Nc2cc3c(cc21)OCO3 (stereo unspecified)	4	-14	53*	-11	0	4	53*
CC(C)(C)OC(=O)NCc1ccc(NC(=O)c2nc[nH]c2C(=O)NCCNC(=O)c2[nH]cnc2C(=O)Nc2ccc(CNC(=O)OC(C)(C)C)cc2)cc1	1	-4	41	-32	25	38	x
Cc1ccc(-c2csc(NC(=O)CSc3nc4ccccc4c(=O)n3CCCN(C)C)n2)cc1	4	-9	70*	16	16	-6	83*
O=C(Cn1cc(C(=O)C2CC2)c2ccccc21)NCc1ccc2c(c1)OCO2	1	-4	51*	-12	-5	9	26
Cc1ccsc1-c1nc(C(N)=O)c2[nH]c(=O)n(-c3ccc(Cl)cc3)c2n1	-2	-1	57*	-6	20	4	42*
CC1(C)OC(=O)C2=C(C[C@@H](C3CCCC3)O[C@H]2c2ccc(Cl)cc2)O1	x	x	x	x	-10	x	x
Cc1sc2ncnc(N/N=C/c3ccc(O)cc3)c2c1C	-2	-3	x	30	-2	-6	x
O=C(CSc1nc(-c2ccco2)cc(C(F)(F)F)n1)Nc1ccc2c(c1)CCC2	-2	-3	52*	-13	4	-6	25
CCC(C(=O)OC)n1cnc2c(nnn2-c2ccc(C)cc2)c1=O (stereo unspecified)	1	-1	11	-7	-7	-10	x
COc1ccc(NC(=O)c2nc(C)c(C3(C)CC(c4ccccc4)=NO3)s2)cc1 (stereo unspecified)	-5	-12	76*	18	-4	-6	94*
Cc1cc(C)nc(Sc2ncnc(N)c2[N+](=O)[O-])n1	0	-9	61*	6	-1	-16	37
Cc1cc(C(=O)COC(=O)c2ccc([N+](=O)[O-])o2)c(C)n1CC1CCCO1 (stereo unspecified)	8	-1	72*	19	1	2	54*
CCOC(=O)C[C@H]1c2ccccc2S(=O)(=O)N1Cc1cccc(C(F)(F)F)c1	-3	-1	-1	11	-9	-4	x
CCC(C)(C)NS(=O)(=O)c1cc(CN2C(=O)c3cccnc3C2=O)ccc1OC	1	-3	x	-7	3	8	x
O=C(COc1ccc(Br)cc1CNC1CCCCC1)NCCc1ccccc1	1	-7	59*	0	3	-13	39
